Laboratory results: PubChem BioAssay (NCI)
The panel holds about 79,000 compounds, 15% with a hit somewhere; the sample as a whole holds those more often. The source made the active and inactive calls. No stated cut-off is given here; in the data, active means growth inhibition above about 70%; inactive means the rest.

Assay: NCI Yeast Anticancer Drug Screen. Data for the wt1 strain (AID 149);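 further: 0% = growth of vehicle-treated wt1 cultures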
Conditions: S. cerevisiae wt1 strain (SPY 50644) growth inhibition, stronger effect = higher value
Method: Growth inhibition of yeast strains with defined genetic alterations is measured as a screen for potential anti-cancer activity. Selected strains with alterations in DNA damage repair or cell cycle control were exposed to compounds and growth inhibition was measured relative to vehicle treated controls. The strain used in this assay is wt1

Structure (SMILES) | growth inhibition (at 1.2 µM) | growth inhibition (at 3.7 µM) | growth inhibition (at 11.0 µM) | growth inhibition (at 33.0 µM) | growth inhibition (at 100.0 µM)
CC(=O)OC1CC2C(C)(C)C(=O)C=C[C@]2(C)C2CCC3(C)C(=CCC3[C@H](CO)C[C@H](O)C(=O)C(C)(C)O)[C@]12C (stereo not given in full) | -26% (inactive) | -17% (inactive) | -31% (inactive) | -21% (inactive) | 75% (active)
CC(=O)Nc1ccc(/C=C/[N+](=O)[O-])cc1 | -1% (inactive) | -3% (inactive) | -4% (inactive) | 6% (inactive) | 75% (active)
CN(C)CCOC1(Cc2ccc(F)cc2)CCC(C(C)(C)C)CC1 (stereo not given) | 10% (inactive) | 6% (inactive) | -11% (inactive) | -5% (inactive) | 95% (active)
Cc1ccc(NC(c2ccccc2)c2ccc3cccnc3c2O)cc1 (stereo not given) | 1% (inactive) | 4% (inactive) | 4% (inactive) | 1% (inactive) | 1% (inactive)
CC(=O)OCC(C)Cc1cc2c(cc1Br)OCO2 (stereo not given) | 1% (inactive) | -5% (inactive) | 6% (inactive) | -2% (inactive) | -13% (inactive)
CCCCN(CCCC)C(=O)/C=C/c1ccccc1 | 0% (inactive) | 3% (inactive) | 11% (inactive) | 10% (inactive) | 82% (active)
CN(C)c1nc(=Nc2cccc(Cl)c2)ss1 | 7% (inactive) | 20% (inactive) | 63% (inactive) | 99% (active) | 99% (active)
Nc1n[n+]([O-])c2ccc(Cl)cc2[n+]1[O-] | 8% (inactive) | 13% (inactive) | 31% (inactive) | 62% (inactive) | 84% (active)
